The values below come from PubChem BioAssay.

Test [1] can be described thus: binders of probe aFSTL3 on microarray, primary screen, stem cell growth factor project, biochemical, small-molecule microarray, fluorescence 635/667 (AID 1064).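 Also: measures binding of the biotinylated anti-FSTL3 antibody to printed compounds.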 The following applies: higher = more signal.
Test [2] in a line: binders from COS7 lysate, DM2A8 probe, primary screen, torsin A project, cell lysate, small-molecule microarray, fluorescence 635/667 (AID 1065). The following applies: higher = more signal, COS7 lysate expressing mutant human TOR1A.
The nature of test [3]: binders of probe aFGF2 on microarray, primary screen, stem cell growth factor project, biochemical, small-molecule microarray, fluorescence 635/667 (AID 1067).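 Also: measures binding of biotinylated aFGF2 protein to printed compounds on slides; z-score merges feature fluorescence and signal-to-noise across triplicate slides.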 As to conditions: higher = more signal.
The nature of test [4]: binders of probe aFGF10 on microarray, primary screen, stem cell growth factor project, biochemical, small-molecule microarray, fluorescence 635/667 (AID 1071).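 Also: score merges 667 nm spot intensity and signal to noise from triplicate slides.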 As to conditions: higher = more signal.
For test [5], the target named is Neurogenic locus notch homolog protein 2 (Homo sapiens) (UniProt Q04721). In words: Notch2 binders on small-molecule microarrays, primary screen, biochemical, small-molecule microarray, 635 nm fluorescence, stem cell growth factors (AID 1073). The following applies: Notch2 binding, higher = more signal.
Test [6] concerns the target Pro-neuregulin-1, membrane-bound isoform (Homo sapiens) (UniProt Q02297). Put plainly: NRG1 binders on small-molecule microarrays, primary screen, psychiatric disease protein project, biochemical, small-molecule microarray, fluorescence 635/667 (AID 1075).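 Also: score combines 667 nm spot fluorescence with signal to noise.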 As to conditions: NRG1 binding, 635 nm fluorescence, higher = more signal.
Test [7] concerns Neuregulin-1 EGF-like domain. In words: binders of neuregulin-1 EGF-like domain, primary screen, biochemical, small-molecule microarray, 635 nm fluorescence (AID 1081).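 Also: binding of the protein to compounds printed on small-molecule microarray slides.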 The following applies: small-molecule microarray binding, higher = more signal.
A short description of test [8]: FRG1 promoter luciferase signal modulators, primary screen, FRG1 inhibition for FSHD, cell-based, C2C12 myotubes, firefly/Renilla luciferase, luminescence (AID 1084). The following applies: higher = more signal, called active from +8 up or from −8 down.
Test [9] in a line: binders of probe aFST on microarray, primary screen, stem cell growth factor project, biochemical, small-molecule microarray, fluorescence 635/667 (AID 1086).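 Also: score merges 667 nm fluorescence with signal-to-noise of each printed compound spot.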 As to conditions: higher = more signal.
The nature of test [10]: binders of probe aHhip on microarray, primary screen, stem cell growth factor project, biochemical, small-molecule microarray, fluorescence 635/667 (AID 1087).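 Also: score merges spot fluorescence at 667nm with spot signal to noise ratio.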 As to conditions: higher = more signal.
Test [11] has as its system PRMT1 (protein arginine N-methyltransferase 1). In words: PRMT1 binders on small-molecule microarrays, primary screen, biochemical, small-molecule microarray, 635 nm fluorescence (AID 1088).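 Also: binding of Prmt1 protein to compounds spotted on small-molecule microarray slides.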 The following applies: small-molecule microarray binding, higher = more signal.
Test [12] can be described thus: yeast growth modulation, basal conditions, primary screen, YJM789 clinical isolate, OD600, 24 h (AID 1089).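 Also: growth of clinical yeast isolate S. cerevisiae YJM 789 seeded 1000 cells per well; test concentration not given here.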 As to conditions: S. cerevisiae YJM789 growth, higher = more signal, called active from +8 up or from −8 down.
Test [13] is described as follows: fission yeast growth modulation, primary screen, strain 972, OD600, 24 h, no modulator (AID 1090).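 Also: basal condition with compound alone and no growth modifier present; test concentration not given here.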 As to conditions: S. pombe 972 growth, higher = more signal, called active from +8 up or from −8 down.
A short description of test [14]: S. cerevisiae growth modulation with rapamycin, primary screen, strain BY4716, OD600, 96 h (AID 1091). Also: test concentration not given here. As to conditions: higher = more signal, called active from +8 up or from −8 down.
For test [15], the target named is Torsin-1A-interacting protein 2 (Homo sapiens) (UniProt Q8NFQ8). Put plainly: LULL1 binders on small-molecule microarray, primary screen, cell lysate, human LULL1 lysate, 635/667 nm fluorescence (AID 1092).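 Also: probe is lysate of COS7 cells overexpressing human LULL1; score merges per-feature 667 nm fluorescence with signal-to-noise.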 As to conditions: hLULL1 lysate binding, 635 nm fluorescence, higher = more signal.
Test [16] is described as follows: E. coli growth modulation, two-sided OD650, primary screen, E. coli filamentation project, strain DRC41, 24 h (AID 1093).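 Also: MC1000 strain lacking acrAB efflux and sulA so SOS filamentation is blocked; test concentration not given here.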 As to conditions: OD650, 24 h, higher = more signal, called active from +8 up or from −8 down.
Test [17] in a line: small-molecule microarray binders of probe aLefty2, primary screen, biochemical, biotinylated probe, 635/667 nm fluorescence (AID 1094).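 Also: score merges spot fluorescence near 667 nm with spot signal-to-noise ratio.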 The following applies: higher = more signal.
Test [18] deals with Noggin (protein binding on small-molecule microarray). In words: Noggin binders on small-molecule microarray, primary screen, biochemical, 635/667 nm fluorescence (AID 1095).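 Also: score merges 667 nm feature fluorescence with signal to noise over triplicate slides.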 As to conditions: 635 nm fluorescence, higher = more signal.
Test [19] deals with Neurogenic locus notch homolog protein 3 (Homo sapiens) (UniProt Q9UM47). In words: NOTCH3 binders on small-molecule microarray, primary screen, biochemical, 635/667 nm fluorescence (AID 1096). As to conditions: NOTCH3 binding, 635 nm fluorescence, higher = more signal.
Test [20] can be described thus: small-molecule microarray binders of probe aEGFR, primary screen, biochemical, biotinylated probe, 635/667 nm fluorescence (AID 1097).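 Also: probe is a biotinylated anti-EGFR antibody binding compounds printed on slides; score combines fluorescence near 667 nm and signal to noise of each spot.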 As to conditions: higher = more signal.

The source made the active and inactive calls.

Sequence of Pro-neuregulin-1, membrane-bound isoform (Homo sapiens) (Q02297 whole entry, looked up, the tested form may be a part, canonical isoform): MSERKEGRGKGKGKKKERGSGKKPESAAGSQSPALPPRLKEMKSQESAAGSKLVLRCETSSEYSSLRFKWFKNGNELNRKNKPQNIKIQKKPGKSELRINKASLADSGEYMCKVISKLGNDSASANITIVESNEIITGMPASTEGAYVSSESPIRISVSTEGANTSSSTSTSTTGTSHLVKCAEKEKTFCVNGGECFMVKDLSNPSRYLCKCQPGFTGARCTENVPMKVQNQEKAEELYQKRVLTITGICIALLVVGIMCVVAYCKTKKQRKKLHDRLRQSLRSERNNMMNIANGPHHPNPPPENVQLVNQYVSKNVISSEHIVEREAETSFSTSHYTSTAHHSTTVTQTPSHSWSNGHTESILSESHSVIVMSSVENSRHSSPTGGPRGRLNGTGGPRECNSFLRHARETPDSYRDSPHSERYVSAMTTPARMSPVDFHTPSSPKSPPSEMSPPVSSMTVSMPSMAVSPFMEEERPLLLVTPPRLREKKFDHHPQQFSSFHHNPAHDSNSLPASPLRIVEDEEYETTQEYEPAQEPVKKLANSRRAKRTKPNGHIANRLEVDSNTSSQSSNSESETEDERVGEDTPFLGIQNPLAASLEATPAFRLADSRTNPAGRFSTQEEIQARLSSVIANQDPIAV
Sequence of Neurogenic locus notch homolog protein 3 (Homo sapiens) (Q9UM47 whole entry, looked up): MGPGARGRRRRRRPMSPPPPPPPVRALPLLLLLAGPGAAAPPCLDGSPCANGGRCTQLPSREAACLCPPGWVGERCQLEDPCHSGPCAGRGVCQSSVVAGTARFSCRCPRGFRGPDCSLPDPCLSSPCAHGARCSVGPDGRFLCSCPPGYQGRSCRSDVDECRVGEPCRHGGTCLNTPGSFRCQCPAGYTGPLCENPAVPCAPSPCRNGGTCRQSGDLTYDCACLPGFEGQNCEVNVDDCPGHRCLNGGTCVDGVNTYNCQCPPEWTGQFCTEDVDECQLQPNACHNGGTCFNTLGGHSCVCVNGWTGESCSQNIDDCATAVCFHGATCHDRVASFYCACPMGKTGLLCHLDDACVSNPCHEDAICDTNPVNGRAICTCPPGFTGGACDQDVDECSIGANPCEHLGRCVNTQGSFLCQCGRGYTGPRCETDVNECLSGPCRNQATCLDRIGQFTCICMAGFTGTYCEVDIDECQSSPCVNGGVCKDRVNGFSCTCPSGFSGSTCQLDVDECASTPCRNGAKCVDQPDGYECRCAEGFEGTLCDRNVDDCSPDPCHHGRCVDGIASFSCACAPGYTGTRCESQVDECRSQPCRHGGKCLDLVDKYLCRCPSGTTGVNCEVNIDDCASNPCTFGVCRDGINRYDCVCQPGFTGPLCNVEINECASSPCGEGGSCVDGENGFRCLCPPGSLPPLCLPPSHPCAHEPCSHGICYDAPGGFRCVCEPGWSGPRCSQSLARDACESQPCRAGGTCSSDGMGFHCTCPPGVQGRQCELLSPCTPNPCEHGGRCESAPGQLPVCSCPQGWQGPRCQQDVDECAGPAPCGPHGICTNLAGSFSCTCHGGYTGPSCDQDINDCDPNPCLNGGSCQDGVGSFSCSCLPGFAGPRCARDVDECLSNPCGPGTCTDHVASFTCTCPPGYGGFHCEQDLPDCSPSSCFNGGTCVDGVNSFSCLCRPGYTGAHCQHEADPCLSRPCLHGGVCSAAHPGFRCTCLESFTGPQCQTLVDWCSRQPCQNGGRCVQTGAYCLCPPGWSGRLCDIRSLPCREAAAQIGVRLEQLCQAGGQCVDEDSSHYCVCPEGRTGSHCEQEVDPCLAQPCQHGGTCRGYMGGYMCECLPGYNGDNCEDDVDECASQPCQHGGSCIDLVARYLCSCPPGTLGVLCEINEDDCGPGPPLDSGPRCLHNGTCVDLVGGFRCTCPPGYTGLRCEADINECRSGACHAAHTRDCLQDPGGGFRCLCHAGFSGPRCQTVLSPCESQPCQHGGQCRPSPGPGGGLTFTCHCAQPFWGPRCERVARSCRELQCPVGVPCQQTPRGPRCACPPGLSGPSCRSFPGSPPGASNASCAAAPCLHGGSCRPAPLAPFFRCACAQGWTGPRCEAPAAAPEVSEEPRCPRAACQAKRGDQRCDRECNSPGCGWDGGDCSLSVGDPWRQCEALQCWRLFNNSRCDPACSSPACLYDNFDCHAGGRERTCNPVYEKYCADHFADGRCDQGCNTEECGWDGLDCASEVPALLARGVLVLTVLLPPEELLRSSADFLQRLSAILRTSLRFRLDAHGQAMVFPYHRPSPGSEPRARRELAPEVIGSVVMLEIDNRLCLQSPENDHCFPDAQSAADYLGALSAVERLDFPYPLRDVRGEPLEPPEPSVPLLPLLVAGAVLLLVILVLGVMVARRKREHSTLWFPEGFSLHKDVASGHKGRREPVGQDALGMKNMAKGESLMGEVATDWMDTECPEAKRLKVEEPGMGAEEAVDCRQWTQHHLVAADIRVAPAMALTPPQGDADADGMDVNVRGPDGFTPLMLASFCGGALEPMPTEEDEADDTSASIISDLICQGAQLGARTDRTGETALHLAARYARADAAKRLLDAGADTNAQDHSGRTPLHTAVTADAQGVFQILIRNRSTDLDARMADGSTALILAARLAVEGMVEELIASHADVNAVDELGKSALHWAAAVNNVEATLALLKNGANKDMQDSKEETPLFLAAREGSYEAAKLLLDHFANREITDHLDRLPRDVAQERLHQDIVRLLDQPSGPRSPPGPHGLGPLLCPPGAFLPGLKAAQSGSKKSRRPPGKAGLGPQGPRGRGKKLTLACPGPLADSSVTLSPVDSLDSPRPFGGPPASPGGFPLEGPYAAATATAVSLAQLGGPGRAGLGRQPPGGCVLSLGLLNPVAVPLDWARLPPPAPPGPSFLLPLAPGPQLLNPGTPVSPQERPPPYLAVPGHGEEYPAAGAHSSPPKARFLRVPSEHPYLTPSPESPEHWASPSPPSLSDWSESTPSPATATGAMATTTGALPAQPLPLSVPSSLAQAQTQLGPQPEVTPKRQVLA
Sequence of Torsin-1A-interacting protein 2 (Homo sapiens) (Q8NFQ8 whole entry, looked up): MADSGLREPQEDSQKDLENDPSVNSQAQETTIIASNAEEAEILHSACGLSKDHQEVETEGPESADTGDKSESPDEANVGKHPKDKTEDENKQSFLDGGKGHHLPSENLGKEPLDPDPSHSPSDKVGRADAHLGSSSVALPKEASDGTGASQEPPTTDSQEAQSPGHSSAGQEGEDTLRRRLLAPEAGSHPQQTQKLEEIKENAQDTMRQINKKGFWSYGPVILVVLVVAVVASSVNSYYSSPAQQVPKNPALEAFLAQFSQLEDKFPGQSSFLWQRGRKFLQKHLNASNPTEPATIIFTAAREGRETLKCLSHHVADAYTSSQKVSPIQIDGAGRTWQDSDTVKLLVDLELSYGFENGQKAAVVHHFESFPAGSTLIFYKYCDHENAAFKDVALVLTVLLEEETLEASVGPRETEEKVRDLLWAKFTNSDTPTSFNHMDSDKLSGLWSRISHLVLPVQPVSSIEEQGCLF

For the molecule `COC(=O)c1c(CC[C@@H](CO)NC(=O)Nc2ccc(OC)cc2)oc(C(=O)Cc2ccccc2)c1C(=O)OC`, the composite z-score in test [1] is -0.211; in test [2], 0.469; in [3], -0.0924; in test [4], 0.411; in test [5], 0.704; in [6] it was 0.191. Moreover, the composite z-score in test [7] is 1.03; in [9] it was -0.0409; in test [10], -0.0672; in test [11], 0.477; in test [15], 0.478; in test [17], -0.0233. Further, the results for the composite z-score in [18], in [19] and in [20] were 0.414, 0.101 and -0.0252, respectively. In addition, the z-score was -0.814 (inactive) in test [8]; 1.54 (inactive) in test [12]; -1.21 (inactive) in test [13]; 2.23 (inactive) in test [14]; 1.85 (inactive) in test [16].
Take `[N-]=[N+]=NCc1ccccc1C[C@@]1(C(=O)O)N=C(c2ccc(OCCCO)cc2)O[C@@H]1c1ccccc1`: the composite z-score was 0.673 in test [1]; -0.231 in test [2]; -0.134 in test [3]; -0.927 in test [4]; -0.0526 in [5]; 1.86 in [6]. For the same molecule, the composite z-score in [7] was 0.754; in test [9] it was 0.0724; in test [10], -0.226; in [11], 0.244; in test [15] it was 2.45; in test [17], 0.0424. Moreover, the composite z-score was -0.811 in [18], -0.364 in test [19] and -0.221 in [20]. In addition, the z-score in test [8] is -1.08 (inactive); in [12], -0.921 (inactive); in test [13], -1.23 (inactive); in test [14], -1.22 (inactive); in test [16], 0.41 (inactive).
With `C=C(CCCC)/C(=C/C[C@@H](OC(=O)c1ccncc1)c1ccc(OCCO)cc1)c1cnc2ccccc2c1`, the composite z-score in [1] worked out at 0.201; in test [2], 0.379; in test [3], 0.0166; in test [4] it was 1.19; in test [5], 1.48; in test [6], 0.227. Moreover, the composite z-score is 0.841 in test [7]; 0.265 in [9]; -0.176 in test [10]; 1.52 in test [11]; 0.447 in [15]; -0.0523 in test [17]. The composite z-score in [18] was 1.72; in [19], 1.06; in test [20], -0.0243. Further, the z-score in test [8] was -0.723 (inactive); in test [12], 0.594 (inactive); in test [13], -1.59 (inactive); in test [14], 0.524 (inactive); in [16] it was 1.48 (inactive).
In the case of `COCCOC(=O)N1C(=O)[C@@]2(c3cc(C#CCNC(N)=O)ccc31)[C@H](c1ccccc1OCCO)N1[C@H](c3ccccc3)[C@H](c3ccccc3)OC(=O)[C@H]1[C@@H]2C(=O)Nc1nc2ccccc2s1`, the composite z-score in [1] is 0.171; in test [2], 1.05; in test [3], -0.0893; in test [4], 0.158; in [5] it was 0.931; in test [6], 0.582. In addition, the composite z-score stood at 0.627 in [7]; 0.986 in test [9]; 0.0623 in [10]; 1.28 in [11]; 1.58 in test [15]; 0.136 in test [17]. Moreover, the figures for the composite z-score in test [18], in test [19] and in [20] were 0.345, 0.799 and -0.0732, respectively. The z-score is 1.18 (inactive) in test [8]; 0.314 (inactive) in [12]; -0.364 (inactive) in test [13]; 1.99 (inactive) in [14]; 2.67 (inactive) in test [16].
For the molecule `CC(C)C[C@@H]1NC(=O)[C@H]2C[C@@H](C(=O)NCCCC[N+](C)(C)C)[C@@H](c3cccc(OCCO)c3)N2C1=O`, the composite z-score in [1] was -0.746; in [2], 1.9; in test [3] it was -0.138; in test [4], 0.253; in test [5], -0.942; in [6], 1.95. The composite z-score in test [7] was 1.43; in test [9], -0.233; in test [10] it was -0.717; in test [11], 0.617; in test [15] it was 3.37; in test [17] it was -0.348. For the same molecule, the composite z-score was found to be 1.21 in test [18], 1.03 in test [19] and 0.009 in test [20]. The z-score in [8] is 0.683 (inactive); in test [12], -0.276 (inactive); in test [13], -0.262 (inactive); in [14], -2.33 (inactive); in test [16], 0.395 (inactive).
